# An excerpt weighted towards active compounds, which were near 1.8% of everything screened.
# RGS4 inh – Inhibitors of Regulator of G Protein Signaling (RGS) 4: qHTS | Regulator of G-protein signaling 4 (Homo sapiens), P49798 | Transcreener GDP fluorescence polarization, RGS4-accelerated GTP hydrolysis | Potency, µM (doses to about 114 µM), without a hit: at the top dose activity change, negative = inhibition, actives largely listed as inhibitors | 0.039% of 390,000 active | AID 504845, 2011; note: % is set by controls: 0 for no effect and ±100 for the full control effect; nearly all actives have a fitted effect of over 75% in size
#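 MLSMR compounds (23 nl, pin-transferred) preincubated 10 min at room temperature with a 500nM (2x) first reagent, then RGS4 at 900nM (2x) plus Transcreener GDP mix added; fluorescence polarization (620/688 nm) read before and after 90 min at 30 °C.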
# PTHR1 agonist – qHTS for PTHR1 Agonists: Primary Screen. Parathyroid hormone/parathyroid hormone-related peptide receptor (Homo sapiens), Q03431. HEK293 GP2 PTHR1 cells, GloSensor cAMP luminescence, 1 h. Potency, µM (highest dose often 115 µM), for the others: at the highest dose activation, usual class: activators. 0.075% of 410,000 active; note: nearly all actives have a fitted effect of over 55% in size
#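 HEK-293-derived GP2 cells expressing PTHR1 and a GloSensor cAMP reporter, 3,000/well, plated overnight, given luciferin plus IBMX (each 0.5 mM as added) for 1 h at 37 °C, then compound for 1 h at 37 °C. Luminescence was read after 15 min at room temperature.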
# GLP1R inv ag – qHTS of GLP-1 Receptor Inverse Agonists (Inhibition Mode); 1.6% of 410,000 active; HEK293 GLP-1R CRE-luciferase, luminescence, 24 h; GLP-1R form is constitutively active; AID 624417, 2012; Potency, µM (doses to about 38.3 µM), inactives show top-dose activity change, negative = inhibition, actives largely listed as inhibitors; Glucagon-like peptide 1 receptor (Homo sapiens), P43220; note: % is set by controls: 0 for no effect and ±100 for the full control effect; nearly all actives have a fitted effect of over 55% in size
#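 Stable HEK293 clone (constitutively active GLP-1R + cAMP-response luciferase); 200 cells/uL plated, 12 h pre-culture, compound 24 hr, 37 deg C/5% CO2; detection reagent 12 min RT; luminescence.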
# GLP1R cytotox – qHTS of GLP-1 Receptor Inverse Agonists: Cytotox Screen. AID 624418, 2012. Potency, µM (highest dose often 38.3 µM), for inactives: top-dose activity change, negative = inhibition, most hits filed as inhibitors. HEK293 cAMP-luciferase reporter cells, luminescence, 24 h. 0.13% of 410,000 active;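 note: loss of luciferase light is scored as toxicity; % is set by controls: 0 for no effect and ±100 for the full control effect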
#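 Seeding density was 200 cells/uL; after overnight-length (12 h) culture, 23 nL compounds went on for 24 h at 37 °C. Readout used a luciferase detection reagent, luminescence taken after 12 min at room temperature.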
# GCN5L2 inh – qHTS Assay for Inhibitors of GCN5L2. AID 504327, 2011. GCN5L2 HAT assay, ThioGlo1 CoA-SH fluorescence. 0.21% of 390,000 active. Histone acetyltransferase KAT2A (Homo sapiens), Q92830. Potency, µM (highest dose often 58.9 µM), without a hit: at the top dose activity change, negative = inhibition, most hits filed as inhibitors; note: % is set by controls: 0 for no effect and ±100 for the full control effect
# Target sequence (Q92830 whole entry, looked up): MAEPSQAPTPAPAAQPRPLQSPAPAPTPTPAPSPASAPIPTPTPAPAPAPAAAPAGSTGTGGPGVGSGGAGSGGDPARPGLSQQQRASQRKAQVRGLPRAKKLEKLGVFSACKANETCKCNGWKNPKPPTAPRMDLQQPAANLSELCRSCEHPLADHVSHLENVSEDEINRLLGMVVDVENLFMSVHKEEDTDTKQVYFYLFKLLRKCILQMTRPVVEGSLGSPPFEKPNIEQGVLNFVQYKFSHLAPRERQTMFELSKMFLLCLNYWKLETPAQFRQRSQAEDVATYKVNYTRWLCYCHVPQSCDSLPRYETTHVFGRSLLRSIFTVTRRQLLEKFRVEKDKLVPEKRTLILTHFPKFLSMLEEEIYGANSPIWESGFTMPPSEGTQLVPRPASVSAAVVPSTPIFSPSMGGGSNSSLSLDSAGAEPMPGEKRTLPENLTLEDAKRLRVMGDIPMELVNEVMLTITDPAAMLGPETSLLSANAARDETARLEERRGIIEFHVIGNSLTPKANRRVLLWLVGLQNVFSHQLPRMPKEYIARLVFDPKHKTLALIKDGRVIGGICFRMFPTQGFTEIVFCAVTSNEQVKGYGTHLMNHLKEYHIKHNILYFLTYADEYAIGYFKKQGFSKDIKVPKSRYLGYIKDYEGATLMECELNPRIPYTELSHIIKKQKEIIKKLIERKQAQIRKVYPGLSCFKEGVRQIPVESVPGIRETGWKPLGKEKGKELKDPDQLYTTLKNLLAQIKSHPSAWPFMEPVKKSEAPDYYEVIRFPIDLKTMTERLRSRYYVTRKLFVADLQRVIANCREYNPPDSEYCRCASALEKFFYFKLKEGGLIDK
#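 ThioGlo1-coupled HAT assay: 20nM GCN5L2, 70uM acetyl-CoA, 75uM H3(1-25) peptide, pH 7.5. Fluorescence read at 340/540nm at start and after 20 min at room temperature.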
# GLP-1R agonist – qHTS of GLP-1 Receptor Agonists. Glucagon-like peptide 1 receptor (Homo sapiens), P43220. HEK293 GLP-1R CRE-luciferase, luminescence, 4-6 h; cells express a hypersensitive GLP-1R form. Potency, µM (series often up to 45.6 µM), for inactives: at the top dose activation, actives largely listed as activators. 0.007% of 380,000 active. AID 624172, 2012; note: % of control where 0% means no effect
# The depositor's hits bear a star; i = inactive; ? = inconclusive; . = no result shown; ! = a repeat was not active; [ ] = another dose, or the depositor's remark. Calls come from the whole dose curve; as a rule, active = well fitted curve in the direction sought with a large enough effect; inconclusive = small, poorly fitted or top-dose-only effect, or another doubt; inactive = no such curve, though single readings can be large; an effect the other way counts as inactive or inconclusive. Potency is the fitted concentration of half-maximal effect.
SMILES,RGS4 inh,PTHR1 agonist,GLP1R inv ag,GLP1R cytotox,GCN5L2 inh,GLP-1R agonist
O=C(c1ccc(Cl)c(Cl)c1)N1CCN(c2ccccn2)CC1,17%,-9%,0%,12%,2%,-2%
Cc1c(Cl)ccc2c(C(=O)NCCN3CCCCC3)cc(-c3ccccn3)nc12,4%,i,3.5µM*,?,-3%,5%
Cc1ccc(NS(=O)(=O)c2ccc(C(=O)N3CCN(c4ccccn4)CC3)cc2)cc1,17%,-35%,?,-13%,0%,1%
CCCN(CCC)c1nc(N)nc(-c2cc(Cl)ccc2OC)n1,16%[11.4 µM],i,8.9µM*,-18%,-4%,22%
O=c1cc(-c2ccccc2Cl)oc2c(NS(=O)(=O)c3cc(Cl)cc(Cl)c3O)ccc(O)c12,?,-48%,4µM*,?,32µM*,3%
CCCCC[C@@H](C)N1C[C@@H](COCc2ccccc2)Oc2cc(N3CC[C@@H](O)C3)ccc2S1(=O)=O,.,i,14µM*,-21%,.,1%
CCN(CCCNC(=O)c1ccc(Sc2ccc(Cl)cc2)c(NC(C)=O)c1)c1cccc(C)c1,9%,-11%,-3%,4%,-10%,.
CCn1c2ccccc2c2cc(NC(=O)CSc3nnc(-c4ccc(OC)c(OC)c4)n3N)ccc21,21%,1%,-4%,9%,5.6µM*,-10%
CC(C)C[C@H](NC(=O)[C@@H](Cc1c[nH]c2ccccc12)NC(=O)[C@H](Cc1ccc(O)cc1)NC(=O)[C@H](CO)NC(=O)[C@H](Cc1c[nH]c2ccccc12)NC(=O)[C@H](Cc1cnc[nH]1)NC(=O)[C@@H]1CCC(=O)N1)C(=O)N[C@@H](CCCN=C(N)N)C(=O)N1CCC[C@H]1C(=O)NCC(N)=O,.,.,.,.,-18%,.
CC(=O)OC1CCC2(C)C(=CCC3C2CCC2(C)C(C(C)=O)CCC32)C1 (stereo not given),.,.,.,.,.,6%
COc1ccc(CCNCC(=O)Nc2ccc(C)c(S(=O)(=O)N(C)C)c2)cc1OC,13%[56.9 µM],7%,2%,-4%,-12%,0%
S=C(NCc1ccccc1)NCc1ccccc1,1%,-10%,-5%,1%,-7%,-3%
Oc1cc(O)cc(/C=C/c2ccc(O)c(O)c2)c1,21µM*!,-48%,-6%,-24%,?,8%
CCCCCCCCCCCCCCCCC(C(=O)O)C(O)(CC(=O)O)C(=O)O (stereo not given),.,.,.,.,1.1µM*,-3%
S=C(Nc1ccccn1)c1ccccn1,-36%[11.4 µM],-17%,0.89µM*,1µM*,-7%,-17%
O=C(NCc1ccc(Cl)cc1)c1ccc(CSCc2cccc(Cl)c2)o1,-3%,i,?,9%,-5%,.
Cc1cccc(Sc2c(C=O)c3ccccc3n2C)c1,4%,-13%[57.5 µM],2.8µM*,-27%,-16%,0%
C=CCN1C(=O)C(Cc2ccccc2)S/C1=N/N=C/c1cccs1 (stereo not given),-28%,-26%[57.5 µM],11µM*,12%,-9%[0.501 µM],7%
CC(=O)n1cc(N(C(=O)CCl)c2ccccc2)c2ccccc21,-33%,-36%,3.5µM*,?,0%,1%
COc1ccccc1C(=O)Nc1ccc(-c2cc(C(F)(F)F)nn2-c2ccccc2)cc1,4%,i,5.6µM*,?,-10%,.
Cc1ccc(NC(=O)CN2CCC(Cc3ccccc3)CC2)cc1S(=O)(=O)N(C)C,8%,-37%,8.9µM*,-13%,-4%,-3%
CCCCCCCCCCCCCCCCCCCCCCCCCCCCCC,.,.,.,.,1%,.
Cc1nc2c(O)c3c(c(O)c2nc1C)C1C=CC3CC1,-39%,-22%,?,5.6µM*,.,-5%
CCOc1ccc(NC(=S)N(Cc2ccc(Cl)cc2)Cc2ccco2)cc1,-13%,-9%,11µM*,-17%,0%,-3%
O=C(CSc1nc2ccccc2nc1SCC(=O)N1CCCCC1)N1CCCCC1,-18%,-17%,10µM*,?,-2%,-1%
SMILES,RGS4 inh,PTHR1 agonist,GLP1R inv ag,GLP1R cytotox,GCN5L2 inh,GLP-1R agonist
CCCCn1c(C)cc2c(c1=O)C1O[C@](c3ccsc3)(Cc3cc(OC)c(OC)cc31)O2,.,.,.,.,-3%[12.7 µM],.
CC1Cc2ccccc2N1C(=O)CN1CCC(n2nnc3cc(C(F)(F)F)ccc32)CC1 (stereo not given),3%[11.4 µM],-31%,?,-23%,-11%,5%
Cc1ccc2nc(Nc3cccc(C(F)(F)F)c3)c3nnnn3c2c1,5%,-19%,2%,5%,-2%,.
COc1ccc(C(=O)/C(Br)=C/C(=O)O)cc1,.,.,.,.,3%,0%
O=C(NC(=S)N1CCN(c2ccc(C(F)(F)F)cc2[N+](=O)[O-])CC1)c1cccs1,-49%,-37%,0%,10µM*,-1%,-16%
Cc1ccc2onc(CNC(=O)N3CCN(c4cccc(C)c4C)CC3)c2c1,-23%,-27%,?,-1%,-11%,.
COc1cc(CC(=O)OCC(=O)N(C)C2CCCCC2)cc(OC)c1OC,-13%,i,7%,0%,1%,0%
O=C1CC(/C=C/c2ccncc2)=Nc2ccccc2N1,5%,-31%,2.5µM*,-24%,-7%,4%
O=C(O)CN=C(NS(=O)(=O)c1ccc(Cl)cc1)c1ccc(F)cc1,18%,-1%,-5%,-2%,-11%,-4%
O=S(=O)(c1ccc2ccccc2c1)N1CCN(C(=S)Nc2ccc(F)c(Cl)c2)CC1,-34%,i,4.5µM*,-22%,-5%,-4%
O=C(Nc1cccc(NC(=O)c2ccccc2Cl)c1)c1ccc(F)cc1,21%,-89%,?,5%,-5%,3%
O=c1ncccn1[C@@H]1O[C@H](CO)C(O)[C@@H]1O (stereo not given in full),.,.,.,.,2%,.
Cc1ccc(C(=O)NNC(=O)C(NC(=O)c2cccc(C)c2)C(C)C)cc1 (stereo not given),27%,i,11%,3%,2%,1%
Cc1ccc(C(=O)O/N=C(\N)c2ccccn2)cc1,-3%,-24%,2.5µM*,?,-1%,-6%
CCOc1ccc(NC(=O)NCCc2c(C)nn(C)c2C)cc1,-6%,i,-4%,8%,-5%,.

# Assay outcomes: PubChem BioAssay, National Center for Advancing Translational Sciences (NCATS)
